These results are taken from PubChem BioAssay (Tox21).

A number with no mark means an inactive call. Records with an inconclusive call do not appear. Calls of active or inactive are those of the source. Unless noted, calls follow the shape of the dose curve; as a rule, active = well fitted curve in the direction sought with a large enough effect in the repeat runs; inconclusive = weak or mixed curves; inactive = no such curve, though single readings can be large; an effect the other way counts as inactive or inconclusive.

A short description of test [1]: qHTS assay for small molecules that induce genotoxicity in human embryonic kidney cells expressing luciferase-tagged ATAD5 (AID 651632). Also: nearly all actives have a fitted effect of over 15% in size. The procedure, abridged: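 Quantitative HTS in HEK293T expressing luciferase-tagged ATAD5, whose levels rise upon DNA damage. Exposure ran 16 hr at 37C and 5% CO2, with luminescence read 30 min after Amplite addition at room temperature.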
(qHTS replaces the single test concentration by a dilution series.)

Test [2] is described as follows: qHTS assay for small molecule agonists of the p53 signaling pathway - cell viability (AID 651633; calls by dose curve; also: nearly all actives have a fitted effect of over 30% in size; also: potency is read from the fitted curve at half-maximal effect). The procedure, abridged: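 p53RE-bla cells, seeded at 4,000 per well and rested 5 h at 37 C/5% CO2, received compounds in DMSO for 16 h at 37 C. CellTiter-Glo was then added, and luminescence was read after 30 min at room temperature to gauge cytotoxicity.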
Test [3] is described as follows: qHTS assay for small molecules that induce genotoxicity in human embryonic kidney cells expressing luciferase-tagged ATAD5 - cell viability (AID 651634; calls by dose curve; also: nearly all actives have a fitted effect of over 25% in size). The procedure, abridged: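 After 15.5 hr incubation with compound at 37C, 5% CO2, HEK293T ATAD5-luciferase cells received CellTiter-Fluor reagent; fluorescence intensity was quantified following 30 min at 37C.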

Test [4] is described as follows: qHTS assay for small molecule disruptors of the mitochondrial membrane potential - cell viability (AID 720634; calls by dose curve;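 also: human HepG2 liver cancer cells; series mostly up to about 83 µM; nearly all actives have a fitted effect of over 20% in size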). In outline:
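ATP-based luminescent viability readout (CellTiter-Glo, 30 min, room temperature) in HepG2 cells multiplexed with the m-MPI membrane potential dye; compound exposure lasted 1 hr at 37 C.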

Test [5] can be described thus: qHTS assay to test for compound auto fluorescence at 590 nm (red) in HepG2 cells (AID 720674). The procedure, abridged:
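Compound auto-fluorescence is scored relative to Rose Bengal sodium, measured at 540/590 nm in live HepG2 cultures after 1 hr compound contact (37 C, 5% CO2).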

Test [6] can be described thus: qHTS assay to test for compound auto fluorescence at 535 nm (green) in HepG2 cells (AID 720675).
The nature of test [7]: qHTS assay to test for compound auto fluorescence at 460 nm (blue) in HEK293 cells (AID 720678). In outline:
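Blue-channel (Ex/Em 405/460 nm) intensity measured in HEK293 cultures after overnight compound exposure at 37C; signal expressed relative to triamterene. Cells plated 2,000 per well in 10% dialyzed FBS medium and allowed 4-5 hr to attach.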

A short description of test [8]: qHTS assay to test for compound auto fluorescence at 535 nm (green) in HEK293 cells (AID 720680).
The nature of test [9]: qHTS assay to test for compound auto fluorescence at 460 nm (blue) in HEK293 cell free culture (AID 720681). In outline: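 Test compounds were pinned into cell-free culture medium (DMEM with 10% FBS) and fluorescence was read directly at Ex/Em 405/460 nm. Signals were expressed as fluorescence equivalents of triamterene, with DMSO vehicle as control.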
The nature of test [10]: qHTS assay to test for compound auto fluorescence at 590 nm (red) in HEK293 cell free culture (AID 720683). The procedure, abridged: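 Tox21 10K library compounds were pinned into cell-free DMEM with 10% FBS and fluorescence was read at excitation 540 nm. Activity is expressed as Rose Bengal sodium equivalency.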
A short description of test [11]: qHTS assay to test for compound auto fluorescence at 590 nm (red) in HepG2 cell free culture (AID 720684). In outline: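 Ex 540 / Em 590 nm read of compound in cell-free MEM (10% FBS). Rose Bengal sodium reference.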
A short description of test [12]: qHTS assay to test for compound auto fluorescence at 460 nm (blue) in HepG2 cell free culture (AID 720685). The procedure, abridged: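 Cell-free plates of MEM plus 10% FBS received 23 nL compound or DMSO vehicle; blue-channel (405/460 nm) intensity scored against triamterene as reference fluorophore.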
Test [13] is described as follows: qHTS assay to test for compound auto fluorescence at 535 nm (green) in HepG2 cell free culture (AID 720686).
Test [14] in a line: qHTS assay to test for compound auto fluorescence at 460 nm (blue) in HepG2 cells (AID 720687). The procedure, abridged: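 Cells (2,000/well in MEM with 10% FBS) attached overnight at 37 C, then were exposed to compound or DMSO for 1 hr at 37 C, 5% CO2. Fluorescence read at Ex/Em 405/460 nm, expressed as triamterene-equivalent signal.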
Test [15] has as its target Glucocorticoid receptor (Homo sapiens) (UniProt P04150). Briefly: qHTS assay to identify small molecule agonists of the glucocorticoid receptor (GR) signaling pathway (AID 720691; active = well fitted activation curve with a large enough effect in the signal ratio in the repeat runs, not every such curve was filed as active; the % refers to the signal ratio). In outline: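 Cells: GR-bla HeLa, endogenous GR with stably integrated GRE-beta-lactamase reporter. Treatment 18 h, 37 C, compounds delivered in DMSO. Detection via LiveBLAzer B/G FRET substrate, 2 h RT, fluorescence intensity.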

Test [16] has the same target. Description: qHTS assay to identify small molecule antagonists of the glucocorticoid receptor (GR) signaling pathway (AID 720692; active = well fitted inhibition curve with a large enough effect in the signal ratio in the repeat runs, not every such curve was filed as active; the % refers to the signal ratio; also: potency is read from the fitted curve at half-maximal effect). In outline: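 Quantitative HTS in antagonist format: HeLa cells expressing endogenous GR and a stably integrated GRE-bla reporter, stimulated with 5 nM dexamethasone (final) alongside test compounds for 18 h.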
Test [17] in a line: qHTS assay to test for compound auto fluorescence at 535 nm (green) in HEK293 cell free culture (AID 720682). In outline: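 Steps: dispense DMEM/10% FBS into empty wells; pin in compound or DMSO; measure fluorescence at 485/535 nm. Values are fluorescein equivalents.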
The nature of test [18]: qHTS assay to test for compound auto fluorescence at 590 nm (red) in HEK293 cells (AID 720679). In outline:
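Red-channel autofluorescence (Ex/Em 540/590 nm; Rose Bengal sodium reference) was measured after overnight 37C, 5% CO2 exposure of attached HEK293 cells, 2,000 per well in medium with 10% dialyzed FBS.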

Test [19] is described as follows: qHTS assay for small molecule disruptors of the mitochondrial membrane potential (AID 720635). Also: potency is read from the fitted curve at half-maximal effect. The procedure, abridged: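 HepG2 cells (2,000/well) attached overnight at 37C, then took compound for 1 hr at 37C, 5% CO2. Mito-MPS dye was added for 30 min; fluorescence was read at 490/535 nm (monomers) and 540/590 nm (aggregates).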
% is scaled to controls: 0 for no effect and ±100 for the full control effect.

Glucocorticoid receptor (Homo sapiens), sequence (P04150 whole entry, looked up): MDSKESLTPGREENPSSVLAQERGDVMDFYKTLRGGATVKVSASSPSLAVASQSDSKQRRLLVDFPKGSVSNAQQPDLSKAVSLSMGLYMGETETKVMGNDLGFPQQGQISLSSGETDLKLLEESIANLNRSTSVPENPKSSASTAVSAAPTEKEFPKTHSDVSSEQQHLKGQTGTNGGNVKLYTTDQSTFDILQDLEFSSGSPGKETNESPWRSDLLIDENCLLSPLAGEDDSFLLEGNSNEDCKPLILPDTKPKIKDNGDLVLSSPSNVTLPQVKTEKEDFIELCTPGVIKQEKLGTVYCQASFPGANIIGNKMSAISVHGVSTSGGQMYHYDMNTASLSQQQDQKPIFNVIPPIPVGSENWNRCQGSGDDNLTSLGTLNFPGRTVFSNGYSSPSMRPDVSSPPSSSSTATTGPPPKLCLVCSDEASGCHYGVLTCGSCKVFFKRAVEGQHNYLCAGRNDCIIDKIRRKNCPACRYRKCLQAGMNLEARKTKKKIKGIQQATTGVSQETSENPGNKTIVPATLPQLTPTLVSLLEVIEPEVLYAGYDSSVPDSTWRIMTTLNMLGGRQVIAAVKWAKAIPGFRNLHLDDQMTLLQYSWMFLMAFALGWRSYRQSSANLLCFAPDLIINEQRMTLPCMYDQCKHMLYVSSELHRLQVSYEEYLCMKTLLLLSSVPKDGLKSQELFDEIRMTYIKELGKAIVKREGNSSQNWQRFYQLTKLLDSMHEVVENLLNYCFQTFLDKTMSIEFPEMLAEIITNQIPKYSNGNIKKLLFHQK

For `CCOc1ccccc1O[C@H](c1ccccc1)[C@H]1CNCCO1`, the Potency entry in test [1], in test [2], in [3], in test [4], in test [7] and in test [9] was “inactive” each time. In addition, the Potency entry in [12], in test [14], in [15] and in test [16] was “inactive” in each case. Also, the molecule was called inactive in test [5], in [6], in [8], in [10], in test [11] and in test [13].
On to `C[C@]1(Cn2ccnn2)[C@H](C(=O)O)N2C(=O)C[C@H]2S1(=O)=O`, for which the Potency result in test [1], in [2], in test [3], in test [4], in test [7] and in [9] was “inactive” in each case. Also, the Potency result in [12] and in test [14] was “inactive” each time. Further, the molecule was classed as inactive in test [5], in test [6], in [8], in [17], in test [11] and in [13].
Turning to `Cc1ccc(Cl)c(Nc2ccccc2C(=O)O)c1Cl`, the Potency entry in test [1], in [2], in [3], in [4], in [7] and in [9] was “inactive” in each case. The Potency result in test [12] and in test [14] was “inactive” each time. Moreover, the result in [6], in test [18], in [8], in test [17], in test [10] and in [11] was inactive. The outcome in [13] was inactive.
On to `CC1(CN2CCC(n3c(=O)[nH]c4ccccc43)CC2)OCc2ccccc2-n2cccc21` (stereo unspecified), for which the Potency entry in [1], in test [4], in test [7], in test [9], in [12] and in test [14] was “inactive” each time. Further, the Potency result in test [15] is “inactive”. Further, the Potency in test [2] and in test [19] was 29.8 µM (active) throughout. Further, the outcome in [5], in test [6], in [18], in test [8], in test [17] and in test [10] was inactive. The call in test [11] and in test [13] was inactive.
For `O=C(O)CCc1nc(-c2ccccc2)c(-c2ccccc2)o1`, the Potency entry in test [1], in test [2], in test [4], in [19], in test [7] and in test [9] was “inactive” each time. Also, the Potency entry in [12], in [14], in test [15] and in test [16] was “inactive” each time. Further, the molecule was classed as inactive in [6], in [18], in [8], in test [17], in test [10] and in test [11]. Moreover, the molecule was called inactive in test [13].
Consider `CCCCN1CCCC1C(=O)Nc1c(C)cc(C)cc1C` (stereo unspecified), for which the Potency entry in test [1], in test [2], in [3], in test [4], in test [7] and in test [9] was “inactive” each time. In addition, the Potency result in [12], in [14] and in [15] was “inactive” in each case. Further, the outcome in test [5], in test [6], in test [18], in test [8], in test [10] and in [11] was inactive.
Regarding `Cc1ccccc1N=C(N)Nc1ccccc1C`, the Potency result in test [1], in test [2], in test [4], in test [7], in test [9] and in test [12] was “inactive” throughout. Besides, the Potency entry in test [14] and in test [15] was “inactive” throughout. Besides, the outcome in test [5], in [6], in test [18], in test [8], in test [10] and in test [11] was inactive.
As to `CCOC(=O)C1=C(C)NC(C)=C(C(=O)OC)C1c1cccc(Cl)c1Cl` (stereo unspecified), the Potency entry in test [1], in test [2], in test [7], in [9] and in [15] was “inactive” in each case. In addition, the Potency in [19] is 19.7 µM (active); in [16], 10.7 µM (active). Moreover, the molecule was classed as inactive in [5], in [6], in test [18], in [8], in [17] and in test [10]. Besides, the molecule was classed as inactive in test [11] and in test [13].
Regarding `CCCCCCCCC(CCCCCC)C(=O)O` (stereo unspecified), the Potency entry in [1], in [3], in test [4], in [7], in [9] and in test [12] was “inactive” in each case. The Potency entry in test [14] was “inactive”. In addition, the molecule was called inactive in test [5], in test [18], in [8], in test [17], in test [10] and in test [11]. Also, the outcome in [13] was inactive.
As for `CN1C(=O)c2ccccc2C1=O`, the Potency result in test [2], in [4], in [7], in test [9], in test [12] and in [14] was “inactive” in each case. Further, the Potency result in test [15] was “inactive”. Also, the result in test [5], in test [6], in [8], in test [17], in test [10] and in test [11] was inactive. Also, the molecule was classed as inactive in test [13].
For `CN(C(=O)CN(CCO)CC(=O)N(C)C(C)(C)Cc1ccccc1)C(C)(C)Cc1ccccc1`, the Potency result in test [1], in test [2], in test [4] and in test [15] was “inactive” in each case. The fluorescence, % of fluorescein control is -0.0053% [at 18.6 µM] in test [6] and 0.0894% [at 18.6 µM] in test [13]. For the same molecule, the fluorescence, % of triamterene in test [7] was 0.252% [at 18.6 µM]. In addition, the fluorescence, % of fluorescent control was 0.0938% [at 18.6 µM] in [18]; 0.0268% [at 18.6 µM] in test [9]; 0% [at 18.6 µM] in test [10]; -0.036% [at 18.6 µM] in test [12]; 0.0182% [at 18.6 µM] in test [14]. Also, the fluorescence, % of fluorescein in [8] is 0.0843% [at 18.6 µM]. Moreover, the activity change in [17] was -0.0126% [at 18.6 µM]. In addition, the fluorescence, % of Rose Bengal in test [11] is 0.844% [at 18.6 µM].
